This is an account of results in article PMC4336329 (PLoS ONE, 2015).

Each structure is given as a SMILES string. The whole screen tested about 310,000 compounds, of which about 14,000 (4.5%) showed an effect of 50% or more. Effects have a minus sign here. For the sample, strong results were picked, then their nearest neighbours and some compounds at random.
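Further: peak tail current of the secondary pulse compared with the same well before compound.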

For this experiment, the target named is human ether-à-go-go-related gene (hERG) potassium channel (human, UniProt Q12809). Briefly: primary screen, population patch clamp on CHO cells stably expressing hERG; higher = less effect of the substance.
Chain of human ether-à-go-go-related gene (hERG) potassium channel (Q12809 whole entry, looked up): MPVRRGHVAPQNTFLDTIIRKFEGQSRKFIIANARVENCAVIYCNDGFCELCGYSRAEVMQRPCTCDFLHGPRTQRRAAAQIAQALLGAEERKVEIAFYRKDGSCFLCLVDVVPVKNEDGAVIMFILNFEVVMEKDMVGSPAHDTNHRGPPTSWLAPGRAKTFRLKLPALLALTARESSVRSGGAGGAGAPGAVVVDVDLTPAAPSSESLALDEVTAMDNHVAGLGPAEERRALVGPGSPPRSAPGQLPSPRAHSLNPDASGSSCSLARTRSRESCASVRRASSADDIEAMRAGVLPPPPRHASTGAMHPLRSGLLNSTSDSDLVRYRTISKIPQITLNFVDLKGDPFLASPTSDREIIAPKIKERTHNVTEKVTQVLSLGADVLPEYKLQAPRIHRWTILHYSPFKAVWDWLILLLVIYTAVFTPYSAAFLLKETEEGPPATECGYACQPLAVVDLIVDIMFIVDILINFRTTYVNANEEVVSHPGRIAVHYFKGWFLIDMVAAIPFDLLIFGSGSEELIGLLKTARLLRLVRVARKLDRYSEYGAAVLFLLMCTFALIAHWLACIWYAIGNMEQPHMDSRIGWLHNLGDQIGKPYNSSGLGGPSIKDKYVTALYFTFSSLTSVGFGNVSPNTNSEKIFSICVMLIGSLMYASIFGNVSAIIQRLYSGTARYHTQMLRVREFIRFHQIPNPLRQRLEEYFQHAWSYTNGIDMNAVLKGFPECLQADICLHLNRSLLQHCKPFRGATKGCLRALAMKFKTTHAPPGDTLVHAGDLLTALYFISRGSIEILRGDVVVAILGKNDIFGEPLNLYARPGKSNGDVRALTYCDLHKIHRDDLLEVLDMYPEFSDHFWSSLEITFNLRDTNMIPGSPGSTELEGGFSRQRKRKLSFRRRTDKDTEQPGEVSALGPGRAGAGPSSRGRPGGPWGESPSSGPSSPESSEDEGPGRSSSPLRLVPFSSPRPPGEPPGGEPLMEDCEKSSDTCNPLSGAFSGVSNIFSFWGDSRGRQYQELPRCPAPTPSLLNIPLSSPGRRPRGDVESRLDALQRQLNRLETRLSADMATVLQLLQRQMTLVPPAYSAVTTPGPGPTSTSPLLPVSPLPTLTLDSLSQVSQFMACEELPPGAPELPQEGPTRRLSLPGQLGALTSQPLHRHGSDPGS
For `CCOc1ccc(Nc2nc(N)nc(CSC(=S)N3CCOCC3)n2)cc1`, the “hERG current change (%, negative = inhibition) at 10uM” value is reported as -2%.
In the case of `CCOC(=O)C1=C(CN2CCN(C(=O)c3ccco3)CC2)NC(=O)NC1c1ccc(Cl)cc1` (stereo not shown), the “hERG current change (%, negative = inhibition) at 10uM” value is given as -35%.
Regarding `O=C(OCN1C(=O)c2ccccc2C1=O)c1cccc(S(=O)(=O)N2CCOCC2)c1`, the “hERG current change (%, negative = inhibition) at 10uM” value is listed as -3.06%.
On to `CCCC(=O)Nc1ccc2c(c1)nc(CCN1CCN(c3ccccn3)CC1)n2C`, for which the “hERG current change (%, negative = inhibition) at 10uM” value was -25.5%.
Take `CCCN1C(=O)/C(=C/C=C2\N(CC)c3ccccc3C2(C)C)SC1=S`: the “hERG current change (%, negative = inhibition) at 10uM” value was 8.96%.
With `CCOc1cc(CN2CCCC(N3CCc4ccccc4C3)C2)ccc1O` (stereo not shown), the “hERG current change (%, negative = inhibition) at 10uM” value is -21.4%.
Turning to `CC(=O)N1CCC(=NNc2ccnc3cc(Cl)ccc23)CC1`, the “hERG current change (%, negative = inhibition) at 10uM” value was -22.2%.
As to `COc1ccc(C)cc1NC(=O)CSc1ccc(Cl)cc1`, the “hERG current change (%, negative = inhibition) at 10uM” value was 11.1%.
Consider `CCCNC(=O)OC[C@H]1O[C@H](CCO/N=C/[C@@H](OC)[C@H](C)/C=C/CC(=O)OC)C=C[C@@H]1Oc1ccc(OC)cc1`, for which the “hERG current change (%, negative = inhibition) at 10uM” value is recorded as -11.1%.
As to `Cc1ccccc1OCC(=O)N/N=C/c1c(C)nn(-c2ccccc2)c1Cl`, the “hERG current change (%, negative = inhibition) at 10uM” value amounted to 1.74%.
For the compound `O=C(CNCC1(N2CCOCC2)CCCCC1)Nc1ccc(Cl)cc1`, the “hERG current change (%, negative = inhibition) at 10uM” value is recorded as -78.8%.
Consider `NC(CSCc1ccccc1Cl)C(=O)O` (stereo not shown), for which the “hERG current change (%, negative = inhibition) at 10uM” value is reported as 0.173%.
The result for `Cc1cccc(-n2ncc3c2CCCC3NC(=O)CCN2Cc3ccccc3C2=O)c1C` (stereo not shown) reads 2.55%.
Take `CC1CCN(CCCCOc2ccc(C(=O)c3ccccc3)cc2)CC1.O=C(O)C(=O)O`: the “hERG current change (%, negative = inhibition) at 10uM” value is -77%.
Take `Cc1ccc(Sc2ccc(CN3CCCCC3)cc2[N+](=O)[O-])cc1`: the “hERG current change (%, negative = inhibition) at 10uM” value was -27.4%.
Regarding `CCCOc1ccc(C(=O)N2CCCc3ccccc32)cc1`, the “hERG current change (%, negative = inhibition) at 10uM” value is reported as -26%.
The result for `CCOc1ccc(NC(=O)COC(=O)c2cc([N+](=O)[O-])ccc2N2CCOCC2)cc1` reads -43.8%; that for `Cn1c(N)c(C(=O)COC(=O)c2ccc(Cl)c(S(=O)(=O)N3CCCC3)c2)c(=O)n(C)c1=O`, -43.9%; that for `COc1ccc(-c2nnn(Cc3nc(N)nc(N4CCOCC4)n3)n2)cc1OC`, -0.202%.
In the case of `CSc1cccc(NC(=S)N(CCN(C)C)C(C)c2ccncc2)c1` (stereo not shown), the “hERG current change (%, negative = inhibition) at 10uM” value was -50.6%.
The same measure for `COc1ccccc1C(=O)C1CCCN(C(=O)c2cc(C(C)C)no2)C1` (stereo not shown): -5.26%; for `O=C(c1ccccc1C(=O)N1CCN(c2ccc(F)cc2)CC1)N1CCN(c2ccc(F)cc2)CC1`: -73.8%.
Turning to `CC(=NCCN1CCN(C(C)=C2C(=O)c3ccccc3C2=O)CC1)C1=C(O)CC(C)(C)CC1=O`, the “hERG current change (%, negative = inhibition) at 10uM” value is listed as -50.5%.
For the compound `Cc1ccnc(NC(=O)c2oc3ccccc3c2C)c1`, the “hERG current change (%, negative = inhibition) at 10uM” value was 24.7%.
As for `O=C(Nc1cc([N+](=O)[O-])ccc1C(=O)NCCN1CCOCC1)c1ccccc1`, the “hERG current change (%, negative = inhibition) at 10uM” value is -44.9%.
The result for `COc1cccc(OC)c1C(=O)Nc1cc(C)on1` reads 7.22%; that for `Cc1csc2ncnc(NCCc3ccccn3)c12`, -22.4%; that for `Cc1c(C(=O)NCCc2ccccc2)oc2ccc(S(=O)(=O)N3CCOCC3)cc12`, -19.1%.
Regarding `COc1ccccc1-c1ccc(SCC(=O)NC2CCCCC2)nn1`, the “hERG current change (%, negative = inhibition) at 10uM” value is reported as -72%.
Consider `COc1ccc(N2CCN(C(=O)CSc3nnc4c(C)cc5cc(C)ccc5n34)CC2)cc1`, for which the “hERG current change (%, negative = inhibition) at 10uM” value is recorded as -21.2%.
`O=C(CN1CCN(CCO)CC1)Nc1ccc(Cl)cc1C(=O)c1ccccc1`: the “hERG current change (%, negative = inhibition) at 10uM” value was -72.8%.
The same measure for `CNC(=O)/C(C#N)=C/c1c(N2CCCCCC2)nc2ccccn2c1=O`: 10.2%.
On to `CCCCCOC(=O)C1=C(C)Nc2nnnn2C1c1ccc(OC)c(OC)c1OC` (stereo not shown), for which the “hERG current change (%, negative = inhibition) at 10uM” value was determined as -41.4%.
`Cn1c(N)c(C(=O)COC(=O)CCc2nc3ccccc3s2)c(=O)n(C)c1=O`: the “hERG current change (%, negative = inhibition) at 10uM” value is listed as 5.93%.
On to `O=C(NCC(c1ccco1)N1CCOCC1)c1cccc([N+](=O)[O-])c1` (stereo not shown), for which the “hERG current change (%, negative = inhibition) at 10uM” value was 12.7%.
Regarding `O=C1CCN(Cc2ccccc2)CCN1[C@H](COc1ccccc1)Cc1ccccc1`, the “hERG current change (%, negative = inhibition) at 10uM” value is listed as -56.4%.
Take `O=c1[nH]nc(CNc2ccc(C(F)(F)F)cc2)c2ccccc12`: the “hERG current change (%, negative = inhibition) at 10uM” value is given as 1.92%.
For `C#CCNC(=O)[C@H](Cc1ccc(C(=O)c2ccccc2)cc1)NC(=O)OC(C)(C)C`, the “hERG current change (%, negative = inhibition) at 10uM” value is recorded as 19.5%.
On to `COc1ccc2c(c1)c(=O)c(C(=O)c1ccc(Cl)cc1)cn2CC(=O)Nc1ccc(F)cc1`, for which the “hERG current change (%, negative = inhibition) at 10uM” value is given as 12.4%.
As to `CCOc1ccc2[nH]c3c(N4CCN(C(=O)c5ccco5)CC4)ncnc3c2c1`, the “hERG current change (%, negative = inhibition) at 10uM” value was -58.4%.
The result for `CC(C)(C)OC(=O)N1CC(O)CC1C(=O)OCC(=O)c1ccc(-c2ccccc2)cc1` (stereo not shown) reads 32%; that for `COc1ccc2nc(/C=N/NC(=O)[C@H](CCSC)NC(=O)OC(C)(C)C)ccc2c1`, -59.7%.
With `COc1ccccc1C(=O)NC(CCSC)C(=O)NCC(c1cccs1)N(C)C` (stereo not shown), the “hERG current change (%, negative = inhibition) at 10uM” value is given as 2.41%.
As for `COc1cc(CC(=O)OCC(=O)Nc2cc([N+](=O)[O-])ccc2F)cc(OC)c1OC`, the “hERG current change (%, negative = inhibition) at 10uM” value is listed as -38.9%.
`O=C(CNC(=S)N(CCCN1CCOCC1)Cc1cccs1)N1CCOCC1`: the “hERG current change (%, negative = inhibition) at 10uM” value is -9.74%.
Take `Cc1ccc(N2CCN(CCc3ccccc3)CC2)cc1`: the “hERG current change (%, negative = inhibition) at 10uM” value is reported as -36.2%.
With `COc1cc(OC)c(C2=NOC(C(=O)O)C2)cc1Cl` (stereo not shown), the “hERG current change (%, negative = inhibition) at 10uM” value is 5.14%.
Turning to `CCCCN(C(=O)CNC(=O)c1ccco1)C(C(=O)NC1CCCC1)c1ccc(OC)cc1` (stereo not shown), the “hERG current change (%, negative = inhibition) at 10uM” value turned out to be -20.1%.
`CCCn1c(SCC(=O)c2ccc3c(c2)OCCO3)n[nH]c1=O`: the “hERG current change (%, negative = inhibition) at 10uM” value is 22.6%.
The same measure for `Cc1cc(C)c(C#N)c(N2CCSCC2)n1`: 4.36%; for `CNC(=O)c1ccccc1NC(=O)C1CC(=O)N(c2ccc(OC)cc2)C1` (stereo not shown): -12.3%.
Consider `Cc1cccc(OC(=O)Cn2c(C(F)(F)F)nc3ccccc32)c1`, for which the “hERG current change (%, negative = inhibition) at 10uM” value is given as 17.6%.
The result for `COc1ccc([N+](=O)[O-])cc1N(CC(O)CN(CC(C)C)CC(C)C)S(=O)(=O)c1ccc(C)cc1.Cl` (stereo not shown) reads -13.7%; that for `O=c1cccc2n1CC1CC2CN(c2ncnc3c2cnn3-c2ccc(Cl)cc2)C1` (stereo not shown), -62.1%.
For the compound `CC1CCN(C(=O)C(C)OC(=O)CSc2ccc([N+](=O)[O-])cc2)CC1` (stereo not shown), the “hERG current change (%, negative = inhibition) at 10uM” value is given as -50.1%.
For `COc1ccccc1N/C(=N/S(=O)(=O)c1ccc(Cl)cc1)c1ccccc1`, the “hERG current change (%, negative = inhibition) at 10uM” value amounted to -35.1%.
On to `O=C(Nc1nnc(-c2ccc3c(c2)CCCC3)o1)C1CCCCC1`, for which the “hERG current change (%, negative = inhibition) at 10uM” value is 4.3%.
`CCCc1cc(=O)oc2cc(C)cc(OCC(=O)NCc3ccccn3)c12`: the “hERG current change (%, negative = inhibition) at 10uM” value is -33.7%.
The result for `O=C(O)C(=O)O.OC(CNCCc1ccc(Cl)cc1Cl)COc1ccccc1` (stereo not shown) reads -25.7%.
The result for `CC(=O)N1CCN(c2ccc(NC(=O)c3ccc([N+](=O)[O-])cc3Cl)cc2)CC1` reads -8.49%; that for `CCCCNC(=O)Cn1cnc2ccc(S(=O)(=O)N3CCC(C)CC3)cc2c1=O`, 2.68%; that for `OCCCNc1ncnc2sc(-c3ccccc3)cc12`, 3.23%.
Turning to `COC(=O)c1ccc(NC(=O)CCN2CCN(Cc3ccccc3)CC2)cc1`, the “hERG current change (%, negative = inhibition) at 10uM” value is recorded as -58.6%.
Turning to `O=C(Cc1ccc(Br)cc1)N1CCN(c2ccc(F)cc2)CC1`, the “hERG current change (%, negative = inhibition) at 10uM” value worked out at -49.9%.
Consider `O=C(NCc1ccccc1Cl)c1ccc2ccccc2n1`, for which the “hERG current change (%, negative = inhibition) at 10uM” value was -1.85%.
Take `COc1ccc(CCNCC(O)COc2ccc(OC)cc2C(C)(C)C)cc1` (stereo not shown): the “hERG current change (%, negative = inhibition) at 10uM” value is on record as -38.8%.
Turning to `c1ccc(SCc2cn(C[C@H]3CC[C@@H]([C@@H]4CC[C@H](Cn5cc(CSc6ccccc6)nn5)O4)O3)nn2)cc1`, the “hERG current change (%, negative = inhibition) at 10uM” value is listed as -62.1%.
Regarding `COc1ccc(-c2cc(C3CCN(Cc4ccc([N+](=O)[O-])cc4)CC3)[nH]n2)cc1`, the “hERG current change (%, negative = inhibition) at 10uM” value is listed as -73%.
For `O=C(N/N=C/c1cc([N+](=O)[O-])c(N2CCOCC2)cc1N1CCOCC1)c1cccnc1`, the “hERG current change (%, negative = inhibition) at 10uM” value is reported as -22.4%.
`O=C(CSC1=NCCS1)Nc1ccnc2ccccc12`: the “hERG current change (%, negative = inhibition) at 10uM” value was -5.91%.
The same measure for `Cc1ccc(S(=O)(=O)Nc2ccc(-n3cnnn3)cc2)cc1`: -1.93%; for `CCN(CC)CCn1c(NC(=O)c2ccc(C(F)(F)F)cc2)nc2ccccc21`: -25.7%.
As to `COC(=O)c1cc(S(=O)(=O)NCc2ccc3c(c2)OCO3)cn1C`, the “hERG current change (%, negative = inhibition) at 10uM” value is given as -0.484%.
The result for `COc1ccccc1CNC(=O)CN1C(=O)c2ccccc2S1(=O)=O` reads 12.7%; that for `COc1cccc(N2CCN(c3nc(-c4ccccc4C)cc(=O)[nH]3)CC2)c1`, 3.88%; that for `Cc1ccccc1CN1C(=O)c2ccccc2Sc2ccc(C(=O)NCCCN3CCOCC3)cc21`, -62.9%.
The result for `O=C(CSc1ccccc1)NCC1(N2CCOCC2)CCCCC1` reads -19%; that for `O=C(Nc1ccc(N2CCN(C(=O)c3cccs3)CC2)cc1)c1ccc(Br)o1`, -75.8%; that for `O=C1CC2(CCCCC2)Oc2ccc(OCC(=O)N3CCOCC3)cc21`, 3.3%.
`COc1cccc(-c2nc(N3CCN(c4ccccc4)CC3)c3ccccc3n2)c1O`: the “hERG current change (%, negative = inhibition) at 10uM” value is on record as 0.912%.
`NC(=O)CCn1c(C(=O)c2ccc(Cl)cc2)c2ccccc2[n+]1[O-]`: the “hERG current change (%, negative = inhibition) at 10uM” value is on record as -23.7%.
As to `O=C(C[n+]1cccc(NC(=O)c2ccccc2)c1)c1ccccc1.[Br-]`, the “hERG current change (%, negative = inhibition) at 10uM” value is on record as -18.1%.
On to `COCC1CCCCN1C(=O)c1ccc(OC2CCN(Cc3ccccn3)CC2)cc1` (stereo not shown), for which the “hERG current change (%, negative = inhibition) at 10uM” value is 1.34%.
The result for `C=C1c2ccc(C)cc2NC(=O)N1c1ccccc1` reads -1.2%; that for `CCN(CC(=O)NCc1ccc(Cl)cc1)S(=O)(=O)c1ccc(F)cc1`, -19.1%.
